# Results as given in PubChem BioAssay (NCI).
# The panel holds about 83,000 compounds, 20% with a hit somewhere; the sample as a whole holds those more often.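 Testing used 96-well plates and a 48-hour single-concentration exposure. Example: -40 means 40% of the starting cells died.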 Calls of active or inactive are those of the source. Rule for the calls: active = growth percent below 10; inactive = the rest.
# How the values were obtained:
# Assay in all cases: NCI-60 one-dose screen, 48 h (100 = growth as untreated, 0 = no growth, -100 = all killed)
# HL-60(TB) leukemia = settings: 10 µM unless noted
# NCI-H226 lung = settings: 10 µM
# NCI-H322M lung = settings: 10 µM
# HOP-62 NSCLC = settings: 10 µM
# NCI-H460 lung = settings: 10 µM
# A549/ATCC NSCLC = settings: 10 µM
# 786-0 renal = settings: 10 µM
# COLO 205 colon = settings: 10 µM
# DU-145 prostate = settings: 10 µM
# SF-268 CNS = settings: 10 µM
# SF-295 CNS = settings: 10 µM
# SF-539 CNS = settings: 10 µM
# HCT-15 colon = settings: 10 µM
# HT29 colon = settings: 10 µM
# SNB-75 CNS = settings: 10 µM
# SNB-19 CNS = settings: 10 µM
# U251 CNS = settings: 10 µM
# PC-3 prostate = settings: 10 µM
# ACHN renal = settings: 10 µM
# CCRF-CEM leukemia = settings: 10 µM
smiles,measurement,setting,value
Cn1cc(-c2nnc(N)nc2-c2c[nH]c3ccc(Br)cc23)c2cc(Br)ccc21,growth,HL-60(TB) leukemia,90.8% (inactive)
Nc1nc(N)c2c(n1)NC(c1ccc(Cl)cc1)CC(c1ccc(Nc3nc(NCCO)nc(N4CCOCC4)n3)cc1)=N2 (centres undefined),growth,HL-60(TB) leukemia,27% (inactive)
Cc1cccc(N2CCN(C3=C(Cl)C(=O)c4ncccc4C3=O)CC2)c1,growth,HL-60(TB) leukemia,7.3% (active)
CCOC(=O)c1c(Nc2ccccc2)nn2c(-c3ccc(OC)c(OC)c3)ccnc12,growth,HL-60(TB) leukemia,43.3% (inactive)
C[C@H](Nc1ncnc2ccc(-c3cnc(Cl)c(NS(C)(=O)=O)c3)cc12)c1ccccc1,growth,HL-60(TB) leukemia,-17.6% (active)
O=S(=O)(Nc1ccc(-n2cnc3cc(-c4ccc(O)cc4)ccc32)cc1)C1CC1,growth,HL-60(TB) leukemia,56.9% (inactive)
COc1cc(OC)c(S(=O)(=O)N(CCCl)CCCl)cc1C(=O)/C=C/c1ccc(Cl)cc1,growth,NCI-H226 lung,78.9% (inactive)
same,growth,NCI-H322M lung,71.9% (inactive)
same,growth,HOP-62 NSCLC,91.7% (inactive)
same,growth,NCI-H460 lung,77.7% (inactive)
same,growth,A549/ATCC NSCLC,71.5% (inactive)
same,growth,786-0 renal,64.4% (inactive)
same,growth,COLO 205 colon,101% (inactive)
same,growth,DU-145 prostate,68.8% (inactive)
same,growth,SF-268 CNS,73.2% (inactive)
same,growth,SF-295 CNS,88.7% (inactive)
same,growth,SF-539 CNS,51.3% (inactive)
same,growth,HCT-15 colon,31.6% (inactive)
same,growth,HT29 colon,79.5% (inactive)
same,growth,SNB-75 CNS,37.8% (inactive)
same,growth,SNB-19 CNS,65.2% (inactive)
same,growth,U251 CNS,55.1% (inactive)
same,growth,PC-3 prostate,70.3% (inactive)
same,growth,ACHN renal,65.3% (inactive)
same,growth,HL-60(TB) leukemia,49.4% (inactive)
same,growth,CCRF-CEM leukemia,16.4% (inactive)
COc1cc2c3c(cc4c5c(ccc4c3c1OC)OCO5)N(CCN(C)C)C2=O,growth,HL-60(TB) leukemia,-17.1% (active)
C/C(=N/N)c1nnn(-c2ccc(Br)cc2)c1C,growth,HL-60(TB) leukemia,102% (inactive)
c1ccc(-c2c(-c3ccccc3)[n+](Cc3ccc4ccccc4c3)c(-c3ccccc3)n2Cc2ccc3ccccc3c2)cc1,growth,HL-60(TB) leukemia,-59.9% (active)
COc1ccc(/C=N/NC2=NC3C(S2)N(C)C(=O)N3C)cc1 (centres undefined),growth,HL-60(TB) leukemia,-28.8% (active)
Cc1ccc(CSc2nc(-c3ccc(Cl)cc3)c(C#N)c(N3CCNCC3)n2)cc1,growth,HL-60(TB) leukemia,43.3% (inactive)
CC(=O)OC[C@@]12Oc3c(cccc3-c3ccc(O)c4c3O[C@]3(COC(C)=O)C(=C4O)C(=O)C[C@H](C)[C@@H]3OC(C)=O)C(O)=C1C(=O)C[C@H](C)[C@@H]2OC(C)=O,growth,HL-60(TB) leukemia,-46.3% (active)
Cn1cc(CNc2nc3ccc(OC/C(=C/F)CN)cc3o2)ccc1=O,growth,HL-60(TB) leukemia,101% (inactive)
COc1cc(C(=O)C[n+]2ccc3ccccc3c2)cc(OC)c1OC,growth,HL-60(TB) leukemia,92.7% (inactive)
Nc1nc(-c2cccc([N+](=O)[O-])c2)c(N=Nc2ccc([N+](=O)[O-])cc2Cl)s1,growth,HL-60(TB) leukemia,6.8% (active)
CC1(C)CC[C@]2(C(=O)O)CC[C@]3(C)C(=CC[C@@H]4[C@@]5(C)CC/C(=N\OCCC#N)C(C)(C)[C@@H]5CC[C@]43C)[C@@H]2C1,growth,HL-60(TB) leukemia,148% (inactive)
CCc1ccc(NC(=O)N[C@@H](Cc2cccc(F)c2)C(=O)N[C@@H]2C(=O)N3CCC[C@H]3C(=O)N3CCCC[C@H]3C(=O)N[C@@H](C)C(=O)N3C[C@H](C)C[C@H]3C(=O)O[C@H]2C)c(F)c1,growth,HL-60(TB) leukemia,8.27% (active)
NS(=O)(=O)c1ccc(Nc2nc(SCC(=O)c3ccc(Cl)cc3)nc3ccccc23)cc1,growth,HL-60(TB) leukemia,103% (inactive)
CCC/C=C/C=C/C(=O)N[C@@H](Cc1cc(F)cc(F)c1)C(=O)N[C@@H]1C(=O)N2CCC[C@H]2C(=O)N2CCCC[C@H]2C(=O)N[C@@H](C)C(=O)N2C[C@H](C)C[C@H]2C(=O)O[C@H]1C,growth,HL-60(TB) leukemia,3.76% (active)
COC1=C(c2ccccc2)C(=O)C(OC)=C(c2ccccc2)C1=O,growth,HL-60(TB) leukemia,5.79% (active)
COc1ccccc1/C=C/C=N/NC1=NC2C(S1)N(C)C(=O)N2C (centres undefined),growth,HL-60(TB) leukemia,-22.1% (active)
N#C/C(=C\c1cccc2c1OCO2)C(=O)Nc1sc2c(c1C#N)CCCC2,growth,HL-60(TB) leukemia,105% (inactive)
O=C1[C@H]2Cc3c([nH]c4ccccc34)[C@@H](c3ccc(Br)cc3)N2C(=O)CN1C1CCN(Cc2ccccc2)CC1,growth,HL-60(TB) leukemia,-28.4% (active)
Cc1ccc(Nc2nc(SC(C)C)nc(-c3ccccc3)c2C#N)cc1,growth,HL-60(TB) leukemia,118% (inactive)
COc1ccccc1C(=O)CSc1nc(Nc2ccc(S(N)(=O)=O)cc2)c2ccccc2n1,growth,HL-60(TB) leukemia,94.5% (inactive)
CC(=O)Nc1nc2c(s1)C1=CC[C@H]3[C@@H]4CC[C@H](C(C)=O)[C@@]4(C)CC[C@@H]3[C@@]1(C)CC2,growth,HL-60(TB) leukemia,52.5% (inactive)
COC(=O)[C@@]1(C)CC[C@]2(C)CC[C@]3(C)C(=CC(=O)[C@@H]4[C@@]5(C)Cc6c(n(CC#CCN7CCN(C)CC7)c7ccccc67)C(C)(C)[C@@H]5CC[C@]43C)[C@@H]2C1,growth,HL-60(TB) leukemia,3.4% (active)
CCN1C(=O)N(CC)C2SC(N/N=C/c3ccccc3F)=NC21 (centres undefined),growth,HL-60(TB) leukemia,0.098% (active)
O=[N+]([O-])c1ccc(O)c2ncccc12,growth,HL-60(TB) leukemia,-5.62% (active)
CC(=O)Nc1cc(F)cc(-c2ccc3[nH]cc(-c4ccccc4)c3n2)c1,growth,HL-60(TB) leukemia,7.81% (active)
CC(Nc1c(C#N)cnc2ccc(-c3cncc(-c4n[nH]c(=O)o4)c3)cc12)c1ccccc1 (centres undefined),growth,HL-60(TB) leukemia,14.9% (inactive)
Cn1ccnc1C(=O)/C=C/c1ccc(CNC(=O)c2ccc(S(F)(F)(F)(F)F)cc2)cc1,growth,HL-60(TB) leukemia,-4.98% (active)
CC(=O)NC(C)(C)C(=O)N1CCC[C@H]1C(=O)NC(C)(C)C(=O)N[C@@H](C)C(=O)NC(C)(C)C(=O)NC(C)(C)C(=O)N[C@@H](CCC(N)=O)C(=O)NC(C)(C)C(=O)N[C@H](C(=O)NC(C)(C)C(=O)NCC(=O)N[C@@H](CC(C)C)C(=O)NC(C)(C)C(=O)N1CCC[C@H]1C(=O)N[C@H](C(=O)NC(C)(C)C(=O)NC(C)(C)C(=O)N[C@@H](CCC(N)=O)C(=O)N[C@@H](CCC(N)=O)C(=O)N[C@H](CO)Cc1ccccc1)C(C)C)C(C)C,growth,HL-60(TB) leukemia,7.73% [4.25 µM] (active)
CC1CCN(S(=O)(=O)c2ncsc2-c2ccccc2)CC1,growth,HL-60(TB) leukemia,72.3% (inactive)
O=C1Nc2ccc(Cl)cc2/C1=C/c1ccc(OCC(=O)c2ccc(Br)cc2)cc1,growth,HL-60(TB) leukemia,110% (inactive)
CCOC(=O)C1=C(C)Nc2nc3ccccc3n2C1c1cccc(Br)c1 (centres undefined),growth,HL-60(TB) leukemia,22.8% (inactive)
C=C(C)[C@@H]1CC[C@]2(C(=O)ON)CC[C@]3(C)[C@H](CC[C@@H]4[C@@]5(C)C/C(=C/c6ccc(Br)cc6)C(=O)C(C)(C)[C@@H]5CC[C@]43C)[C@@H]12,growth,HL-60(TB) leukemia,43.6% (inactive)
COC(=O)c1[nH]nc2c1C1(C(=O)c3cccc4cccc1c34)C(C#N)=C(N)O2 (centres undefined),growth,HL-60(TB) leukemia,82.5% (inactive)
O=C(/C=C/c1ccc(Cl)c(Cl)c1)Nc1ncc(Cc2ccc(Cl)c(Cl)c2)s1,growth,HL-60(TB) leukemia,48.2% (inactive)
COc1cc([C@H]2OC[C@H]3[C@@H]2CO[C@@H]3c2ccc(O)c(OC)c2)ccc1O,growth,HL-60(TB) leukemia,93.5% (inactive)
CC1=C(C)C(=O)C(Nc2ccc(C)c(C)c2)=C(Br)C1=O,growth,HL-60(TB) leukemia,-37.7% (active)
Oc1ccc(CSc2nnc(-c3cnccn3)o2)c2cccnc12,growth,HL-60(TB) leukemia,-11.5% (active)
O=C1c2c(c3c4cc(Br)ccc4[nH]c3c3ccc4ccccc4c23)C(=O)N1CCN1CCCCC1,growth,HL-60(TB) leukemia,1.48% (active)
Cn1c2nc3ccccc3c-2cc2ccccc21,growth,HL-60(TB) leukemia,41.6% (inactive)
CN(C)c1ccc(-c2c(NC(C)(C)C)nc3c(OCCc4ccccc4)cccn23)cc1,growth,HL-60(TB) leukemia,-32.7% (active)
O=C1Nc2cc(OC(F)(F)F)ccc2Oc2ccc(-c3ccnc(N4CC[C@H](O)C4)c3)cc21,growth,HL-60(TB) leukemia,-23.6% (active)
CCNC(=O)N1CCc2cc(OC)c(OCCc3ccc(OC)cc3)cc2C1c1ccc(OC)cc1C (centres undefined),growth,HL-60(TB) leukemia,23.9% (inactive)
Cn1ncc2c(C(=O)c3ccc(F)cc3)nc(C(C)(C)C)nc21,growth,HL-60(TB) leukemia,91.2% (inactive)
Fc1ccc(-c2nc(C(Cl)Cl)nc3cc(-c4ccccc4)nn23)cc1,growth,HL-60(TB) leukemia,-8.76% (active)
COc1ccc(-c2c3c(cn2Cc2cccc(OC)c2)-c2oncc2CCC3)cc1,growth,HL-60(TB) leukemia,100% (inactive)
CN1CCN(c2ccc(C(=O)/C=C/c3ccc(Cl)c(C(F)(F)F)c3)cc2)CC1,growth,HL-60(TB) leukemia,-22.6% (active)
Cc1cccc2c3c(sc12)C(c1ccc(F)cc1)C(C#N)=C(/N=C/c1ccc(Cl)cc1)O3 (centres undefined),growth,HL-60(TB) leukemia,2.41% (active)
COc1ccc(-c2cc(-c3cccc4ccccc34)n3c(n2)nc2ccccc23)cc1,growth,HL-60(TB) leukemia,-0.785% (active)
CC1=CC(=O)CC(C)(C)[C@@]1(O)/C=C/C(C)=C\C(=O)O,growth,HL-60(TB) leukemia,-41.9% (active)
